Source: PubChem
Sampled rows, rich in hits. Any-hit rate of the full collection: about 2.3%.
CHO-K1 Ca antag: M1 antagonist counterscreen hit in parental CHO-K1 cells; ATP-induced calcium, Fluo-8 fluorescence; inhibition, % at 3 µM; 360,000 compounds, 0.6% hits; AID 602250;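 active = inhibition above a per-plate cutoff, the plate's mean sample inhibition plus 3 SD, cut at about 24% in these data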;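 also: 0% = DMSO plus EC80 ATP and 100% = DMSO alone without ATP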
CHRM1 PAM: human CHRM1 positive allosteric modulation; CHO-K1 hM1, Fluo-8 calcium fluorescence, ACh EC20; 0% = ACh EC20, 100% = maximal ACh; P11229; 360,000 compounds, 0.088% hits; activation, % at 3 µM; in the data active = activation above about 19%, passing the limit was not always enough
Target sequence (P11229 whole entry, looked up): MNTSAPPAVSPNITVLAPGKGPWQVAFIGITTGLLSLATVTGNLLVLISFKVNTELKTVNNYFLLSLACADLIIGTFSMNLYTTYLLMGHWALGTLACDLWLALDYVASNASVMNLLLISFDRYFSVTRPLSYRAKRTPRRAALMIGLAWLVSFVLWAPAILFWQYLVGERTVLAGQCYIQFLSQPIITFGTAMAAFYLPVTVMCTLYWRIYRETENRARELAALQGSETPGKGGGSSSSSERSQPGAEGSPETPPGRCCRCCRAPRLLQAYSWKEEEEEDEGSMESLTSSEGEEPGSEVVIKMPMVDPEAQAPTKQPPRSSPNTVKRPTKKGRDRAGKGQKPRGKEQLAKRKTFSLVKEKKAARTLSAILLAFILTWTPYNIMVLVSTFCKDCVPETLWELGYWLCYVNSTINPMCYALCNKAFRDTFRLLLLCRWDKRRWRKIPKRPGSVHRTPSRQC
CHRM1 agonist: activates human CHRM1 receptor. CHO-K1 hM1, Fluo-8 calcium fluorescence, agonist mode; 0% DMSO, 100% acetylcholine EC100. P11229. activation, % at 3 µM. 360,000 compounds, 0.33% hits. AID 588814;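 active = activation above the run's mean compound activation plus 3 SD, cut at about 16% in these data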;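 also: peak over basal fluorescence ratio within a 140 s kinetic read after compound addition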
CHRM1 antagonist: blocks human M1 muscarinic receptor; P11229; CHO-K1 hM1, Fluo-8 calcium fluorescence, ACh EC80 antagonist; inhibition, % at 3 µM; 360,000 compounds, 1.3% hits;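 active = percent inhibition above its own plate's cutoff, namely the mean of that plate's compound wells plus 3 SD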;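 also: peak over basal fluorescence ratio during 140 s after agonist addition; 0% = ACh EC80 plus DMSO and 100% = DMSO alone without agonist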
M1 ag parental: counter-screen for M1 agonists: effect in parental CHO-K1 cells; Fluo-8 calcium fluorescence; scaled to maximal ATP response, vehicle zero; activation, % at 3 µM; 360,000 compounds, 0.48% hits; in the data active = activation above about 15%;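 also: untransfected CHO-K1 host cells lacking M1 receptor as counterscreen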
M1 PAM parental: M1 PAM counterscreen hit in parental CHO-K1 cells. AID 602247. 360,000 compounds, 0.02% hits. ATP EC20, Fluo-8 calcium fluorescence; 0% at ATP EC20, 100% at ATP max. activation, % at 3 µM;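 active = activation above the run cutoff, the mean activation of all test compounds plus 3 SD, cut at about 40% in these data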;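 also: peak over basal fluorescence ratio in a 140 s read after ATP addition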
An asterisk follows results filed as active.

Results for Cc1ccc(-n2c(O)c(C=NCc3ccccn3)c3ccccc3c2=O)cc1 ?
CHO-K1 Ca antag: 4; CHRM1 PAM: 5; CHRM1 agonist: -8; CHRM1 antagonist: 2; M1 ag parental: 0; M1 PAM parental: 8

What do the screens show for `COc1ccc(C2=CCCCCC2)cc1OC`?
CHO-K1 Ca antag: -2; CHRM1 PAM: -5; CHRM1 agonist: -3; CHRM1 antagonist: -5; M1 ag parental: 0; M1 PAM parental: 3

Results for O=C(NC(=O)c1ccccc1)OCC1CCCN2CCCCC12 (stereo unspecified) ?
CHO-K1 Ca antag: 3; CHRM1 PAM: 6; CHRM1 agonist: -11; CHRM1 antagonist: -10; M1 ag parental: 0; M1 PAM parental: -13

How did O=C(c1ccc(-c2ccccc2)cc1)C1CCCN(Cc2ccncc2)C1 (stereo unspecified) do in these assays?
CHO-K1 Ca antag: 1; CHRM1 PAM: -16; CHRM1 agonist: -13; CHRM1 antagonist: 11; M1 ag parental: 8; M1 PAM parental: 15

Results for Cc1ccc(C)c(C(O)c2ncc(-c3cccc(C(F)(F)F)c3)[nH]2)c1 (stereo unspecified) ?
CHO-K1 Ca antag: -10; CHRM1 PAM: 7; CHRM1 agonist: 10; CHRM1 antagonist: -11; M1 ag parental: 8; M1 PAM parental: 20

How did Cc1cccc(NC(=O)CN2C(=O)c3ccccc3S2(=O)=O)n1 do in these assays?
CHO-K1 Ca antag: 15; CHRM1 PAM: -7; CHRM1 agonist: 1; CHRM1 antagonist: 17; M1 ag parental: 0; M1 PAM parental: -30

What do the screens show for `COc1ccc(NC(=O)C[C@H]2C(=O)N(CCc3ccccc3)C[C@@H]2Cc2ccccc2)cc1`?
CHO-K1 Ca antag: 9; CHRM1 PAM: 1; CHRM1 agonist: -1; CHRM1 antagonist: -4; M1 ag parental: 0; M1 PAM parental: 3

Results for CCc1cccc(NC(=O)c2ccc(Cn3nc(C)cc3C)o2)c1 ?
CHO-K1 Ca antag: 24*; CHRM1 PAM: 8; CHRM1 agonist: -9; CHRM1 antagonist: -12; M1 ag parental: 0; M1 PAM parental: -12

What do the screens show for `CC1(c2ccc(OC(F)F)cc2)NC(=O)N(CC(=O)Nc2cccnc2Cl)C1=O` (stereo unspecified)?
CHO-K1 Ca antag: -1; CHRM1 PAM: -8; CHRM1 agonist: 44*; CHRM1 antagonist: 19; M1 ag parental: 33*; M1 PAM parental: -16

How did CCCCn1c(CN2CCN(C)CC2)nc2ccccc21 do in these assays?
CHO-K1 Ca antag: -5; CHRM1 PAM: -26; CHRM1 agonist: -7; CHRM1 antagonist: 31*; M1 ag parental: 0; M1 PAM parental: 21

Results for CCC(C)NCCCOc1cc(Cl)ccc1Cl (stereo unspecified) ?
CHO-K1 Ca antag: 9; CHRM1 PAM: -14; CHRM1 agonist: -4; CHRM1 antagonist: 33*; M1 ag parental: 0; M1 PAM parental: 4

What do the screens show for `Cc1cccc(C)c1N1CCN(C(c2cc3ccccc3o2)c2nnnn2C(C)(C)C)CC1` (stereo unspecified)?
CHO-K1 Ca antag: 4; M1 ag parental: 2; M1 PAM parental: 18

Results for C[C@H](CO)N1C[C@H](C)[C@@H](CN(C)S(=O)(=O)c2ccc(-n3cccn3)cc2)OCc2cn(nn2)CCCC1=O ?
CHO-K1 Ca antag: -15; CHRM1 PAM: 11; CHRM1 agonist: -6; CHRM1 antagonist: -12; M1 ag parental: 0; M1 PAM parental: 20

How did CC(C)c1nnc(NC(=O)CCC(=O)N2CCN(C3CCCCC3)CC2)s1 do in these assays?
CHO-K1 Ca antag: -11; CHRM1 PAM: -12; CHRM1 agonist: 22*; CHRM1 antagonist: 9; M1 ag parental: 1; M1 PAM parental: 2

How did Cc1ccccc1-c1cnc(C(O)c2ccc(Cl)c(F)c2)[nH]1 (stereo unspecified) do in these assays?
CHO-K1 Ca antag: 23; CHRM1 PAM: 3; CHRM1 agonist: -2; CHRM1 antagonist: -11; M1 ag parental: 0; M1 PAM parental: 0

How did COCCNc1nc(NCc2cccs2)nc2ccsc12 do in these assays?
CHO-K1 Ca antag: 64*; CHRM1 PAM: -33; CHRM1 agonist: 93*; CHRM1 antagonist: 91*; M1 ag parental: 85*; M1 PAM parental: -18

What do the screens show for `c1ccc2c(c1)CCN(c1ncnc3c1[nH]c1ccccc13)C2`?
CHO-K1 Ca antag: 22; CHRM1 PAM: -11; CHRM1 agonist: 3; CHRM1 antagonist: 43*; M1 ag parental: 11; M1 PAM parental: 3

What do the screens show for `CC(=O)c1cn(CCOc2cc(C)ccc2C)c2ccccc12`?
CHO-K1 Ca antag: 14; CHRM1 PAM: -10; CHRM1 agonist: 2; CHRM1 antagonist: 26*; M1 ag parental: 5; M1 PAM parental: 5

How did CC(C)C[C@H]1CN(CCCC[C@H]2CNC(=O)C(=O)N2CCC2CCCCC2)C(=O)C(=O)N1CCc1ccccc1 do in these assays?
CHO-K1 Ca antag: 2; M1 ag parental: 0; M1 PAM parental: 10

How did CC(=O)N1CCc2ccc(S(=O)(=O)N3CCc4ccccc43)cc21 do in these assays?
CHO-K1 Ca antag: 13; CHRM1 PAM: -20; CHRM1 agonist: -3; CHRM1 antagonist: 35*; M1 ag parental: 10; M1 PAM parental: -17

How did CC(C)C1C(=O)N(Cc2cn(CC3CCCCC3)nn2)CCS(=O)(=O)N1Cc1ccc(-c2cccc(CO)c2)cc1 (stereo unspecified) do in these assays?
CHO-K1 Ca antag: -5; CHRM1 PAM: 0; CHRM1 agonist: -2; CHRM1 antagonist: -3; M1 ag parental: 1; M1 PAM parental: 7

What do the screens show for `Clc1ccc(-c2ccc(-c3nn4c(-c5ccco5)nnc4s3)o2)cc1`?
CHO-K1 Ca antag: -30; CHRM1 PAM: 8; CHRM1 agonist: -2; CHRM1 antagonist: -2; M1 ag parental: 0; M1 PAM parental: 9

Results for O=C(Nc1ccc2c(c1)OCO2)c1cc(C2CCCCN2C(=O)c2ccccc2)on1 (stereo unspecified) ?
CHO-K1 Ca antag: 4; CHRM1 PAM: -9; CHRM1 agonist: -7; CHRM1 antagonist: 4; M1 ag parental: 1; M1 PAM parental: -7

What do the screens show for `OC(C#CCN1CCCC1)(c1ccccc1)c1cccc(F)c1` (stereo unspecified)?
CHO-K1 Ca antag: 1; CHRM1 PAM: -28; CHRM1 agonist: -15; CHRM1 antagonist: 101*; M1 ag parental: 0; M1 PAM parental: 6

What do the screens show for `CC(O)CN(C)CC/C=C1/c2ccccc2CSc2ccccc21` (stereo unspecified)?
CHO-K1 Ca antag: 8; CHRM1 PAM: -24; CHRM1 agonist: -10; CHRM1 antagonist: 63*; M1 ag parental: 1; M1 PAM parental: -7
